# Screens: PubChem, Buhrlage Lab, Dana-Farber Cancer Institute and Novartis Institutes for BioMedical Research (Cambridge, Mass)
# USP17 block – human USP17-like deubiquitinase inhibition; A8MUK1; purified USP17, Ub-rhodamine cleavage fluorescence, 3 h; inhibition, % at 50 µM; 47,000 tested, 6.5% active
# Target sequence (A8MUK1 whole entry, looked up): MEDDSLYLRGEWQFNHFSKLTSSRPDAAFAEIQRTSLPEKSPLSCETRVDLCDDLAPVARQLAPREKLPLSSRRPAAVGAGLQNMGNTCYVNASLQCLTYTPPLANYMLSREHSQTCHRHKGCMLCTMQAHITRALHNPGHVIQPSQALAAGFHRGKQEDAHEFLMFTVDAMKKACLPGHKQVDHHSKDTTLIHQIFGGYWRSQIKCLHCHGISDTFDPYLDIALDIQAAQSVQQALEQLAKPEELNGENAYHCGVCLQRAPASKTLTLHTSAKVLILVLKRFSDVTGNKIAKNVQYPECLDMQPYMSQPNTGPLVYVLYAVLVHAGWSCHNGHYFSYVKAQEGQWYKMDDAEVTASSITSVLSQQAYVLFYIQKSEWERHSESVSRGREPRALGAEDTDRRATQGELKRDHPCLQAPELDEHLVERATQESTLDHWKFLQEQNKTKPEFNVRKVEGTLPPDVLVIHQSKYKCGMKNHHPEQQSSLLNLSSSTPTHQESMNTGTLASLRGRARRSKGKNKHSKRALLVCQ
# USP30 inh – human USP30 deubiquitinase inhibition | inhibition, % at 25 µM | purified USP30, Ub-rhodamine cleavage fluorescence | Q70CQ3 | AID 1645860 | 47,000 tested, 5.3% active
# Numbers without * were called inactive; i = inactive; / = no result shown. In the library only some 9.6% were active in any assay of this set; here they are far more common. No stated cut-off is given here; in the data, active means inhibition above about 30%; inactive means the rest.
SMILES,USP17 block,USP30 inh
Cc1ccccc1C(=O)NC(NC(=O)c1ccccc1C)c1ccc(N(C)C)cc1,0.9,0.1
CCOC(=O)C1(Cc2cc(-c3ccccc3C)no2)CCCN(Cc2cncn2C)C1 (stereo not drawn),-5.2,-10.7
COc1ccc(NC(=O)COC(=O)c2cccc(S(=O)(=O)N(C)c3cccc(Cl)c3)c2)c(OC)c1,1.5,33.0*
CCN1CCC2(CN(C(=O)N(C)C)CC23CCN(C(=O)Nc2ccccc2)CC3)C1=O (stereo not drawn),-19.0,-23.4
CC(C)C(=O)N1c2ncnn2C(c2ccccc2)CC1c1ccccc1 (stereo not drawn),0.6,15.2
CCn1c(C(=O)O)c(CNCc2ccc(Cl)cc2)c2ccccc21,-12.2,-10.7
COc1ccc(Cl)cc1S(=O)(=O)N1CCN(C(=O)c2cc(C)[nH]n2)CC1,-5.4,-2.2
Cc1ccc(NC(=O)C2CCCN(C(=O)c3cc(-c4cccnc4)n[nH]3)C2)cc1 (stereo not drawn),1.9,1.9
CCOc1ccc(NS(=O)(=O)c2cc(C(=O)NCc3ccncc3)ccc2C)cc1,9.6,/
CCOc1ccc(NC(=O)c2cnc(Nc3ccc(OC)cc3)c3ccccc23)cc1,8.0,-11.8
COc1ccccc1C1CC(c2ccccc2)N(C(=O)CC(C)C)c2ncnn21 (stereo not drawn),27.3,30.8*
Cn1c(C(=O)NCc2ccccn2)cc2c(=O)[nH]c3ccccc3c21,80.2*,-28.8
CCc1cccc(NC(=O)c2cn(CC)c3nc(C)ccc3c2=O)c1,-29.0,-113.4
CCOC(=O)c1cnn(-c2ccc(C(=O)NCCCN3CCCCCC3)cc2)c1N,10.2,-115.7
COc1cccc(CC(=O)N[C@@H](C)c2nc3cc(-c4ccccc4F)ncn3n2)c1,24.3,26.1
CCOc1ccc(-c2cn3c4c(=O)n(C)c(=O)n(C)c4nc3n2-c2ccccc2F)cc1Cl,-0.2,-127.4
COc1c(O)c(O)c2c(=O)cc(-c3ccc(O)cc3)oc2c1OC,67.2*,13.2
Cc1cccc(NC(=O)CSc2nnc(-c3n[nH]c4c3CCC4)n2N)c1C,66.6*,37.9*
CC(C)N1CC[C@@H]2[C@H]1C(=O)NC[C@H](CCC(=O)N1CCN(c3ccccn3)CC1)N2C,-32.3,39.5*
Cc1cc(=O)n(CC(=O)Nc2ccc(F)c(F)c2)c(N2CCCCC2)n1,3.0,5.8
CC1(C)C[C@@H](O)[C@]2(C)CC[C@]3(C)C(=CCC4[C@@]5(C)CCC(=O)[C@](C)(CO)[C@@H]5CC[C@]43C)[C@@H]2C1 (stereo partly drawn),28.0,18.0
CCc1ccccc1NC(=O)Cn1cnc2scc(-c3ccc4ccccc4c3)c2c1=O,-9.3,-78.0
COc1ccc(Cl)cc1NC(=O)Cn1c(=O)n(CCC(=O)N2CCc3ccccc3C2)c(=O)c2ccccc21,24.7,35.8*
COc1ccc(-c2nc(Cn3c(=O)n(C(C)C)c(=O)c4ccccc43)c(C)o2)cc1,10.6,5.9
Cc1cnc(C(=O)N2CCC3(CC2)CCN(CC2CCCC2)C3=O)cn1,-25.3,-29.4
SMILES,USP17 block,USP30 inh
CCCC(=O)Nc1ccc(Nc2cc(N3CCCCC3)nc(C)n2)cc1,-25.0,-19.6
CCC(=O)N1c2ccc(S(=O)(=O)N3CCOCC3)cc2CC1C (stereo not drawn),-4.1,-5.4
Cc1ccc(S(=O)(=O)[C@H]2CS(=O)(=O)C[C@@H]2N2CCCC2)cc1,-53.3,-201.1
O=C(NCc1ccccc1F)c1c(O)c2cnn(Cc3ccccc3)c2[nH]c1=O,32.1*,1.4
Cc1sc(NC(=O)CN(C)C2CCCCC2)nc1-c1ccc2c(c1)CCN2C(=O)c1cccc(F)c1,11.8,5.6
COC(=O)C[C@@H]1CCNC[C@@H]1CC1=NCCc2ccccc21,-1.9,-0.5
Cc1noc(-c2ccc3nnc(CC(=O)Nc4ccc(C)c(C)c4)n3c2)n1,13.7,18.5
CCCN1C=NS(=O)(=O)c2cc(C(=O)Nc3cc(Cl)ccc3OC)ccc21,16.1,35.0*
COCCn1c(=O)[nH]c2cc(C(=O)Nc3ccc(OC)c(Cl)c3)ccc2c1=O,10.0,21.9
Cc1cc(-c2cccc(S(=O)(=O)N3CCOCC3)c2)n2c(nc3ccccc32)c1C#N,-100.5,i
Cc1ccc2c(=O)c3c([nH]c2c1C)CCN(CC(=O)NCc1ccc2c(c1)OCO2)C3,52.1*,-10.6
O=C1NC2(CCN(Cc3cccc(Cl)c3)CC2)N=C1c1ccccc1,-15.9,-0.7
CCOc1ccc(C2/C(=C(\O)c3ccccc3)C(=O)C(=O)N2c2nc3ccc(F)cc3s2)cc1 (stereo not drawn),-17.3,-291.3
O=C(NCc1ccco1)c1ccc2c(c1)N(Cc1cccc(F)c1)C(=O)c1ccccc1S2,58.3*,-39.7
CCc1ccc(NC(=O)Cn2cnc3c(nc4n3CCCCC4)c2=O)cc1,-10.2,16.9
O=C(Cn1cc(S(=O)(=O)Cc2c(F)cccc2Cl)c2ccccc21)N1CCCCCC1,1.1,-0.5
CC(C)CCCCCCCCCCCC(=O)O,43.0*,46.9*
O=C(NC1CCCCC1)C(c1ccc(F)cc1)N(C(=O)c1ccc(-c2ccccc2)[nH]1)C1CCN(Cc2ccccc2)CC1 (stereo not drawn),4.6,0.3
O=C(NCc1ccco1)c1nn(C23CC4CC(CC(C4)C2)C3)cc1[N+](=O)[O-],-19.5,2.4
CCN(CC)C(=O)Cn1cc(C(=O)C(=O)NCc2ccccc2Cl)c2ccccc21,5.1,45.5*
CCOc1ccc(C(CC(=O)Nc2cc(C)ccn2)N2Cc3ccccc3C2=O)cc1OC (stereo not drawn),44.1*,34.0*
Cc1cccc(NC(=O)Cn2cc(C(=O)N3CCCCC3)c(=O)c3ccc(C)nc32)c1,2.8,12.1
COc1cnc(SCc2ccc(Cl)cc2)[nH]c1=O,1.4,1.3
c1cncc(CN2CCC[C@H]2c2nc(-c3ccc(-n4ccnc4)nc3)no2)c1,41.0*,1.0
COc1ccc(C2CN3C(=O)c4ccccc4C3c3[nH]c4ccccc4c32)cc1 (stereo not drawn),4.9,-46.2
SMILES,USP17 block,USP30 inh
Cc1cccc(C(=O)N2CCc3cc(-c4nc(NC(=O)CNc5ccccc5)sc4C)ccc32)c1,60.3*,20.3
COc1ccc(N(CC(=O)NCc2ccccc2)C(=O)CCC(=O)Nc2ccccn2)c(OC)c1,-6.8,-9.6
COCCNC(=O)CCCn1c(=O)c2cc(OC)c(OC)cc2n(CC(=O)N2CCCc3ccccc32)c1=O,21.6,29.0
Cn1c2ccc(F)cc2c2ncn(Cc3ccc4c(c3)OCO4)c(=O)c21,26.6,28.4
COc1ccccc1CNC(=O)Cc1cc(-c2ccc(F)cc2)on1,15.5,0.0
COc1ccc(C)cc1NC(=O)C(NS(=O)(=O)c1ccc2c(c1)CCN2C(C)=O)C(C)C (stereo not drawn),26.9,54.4*
CCc1ccc2[nH]c3c(c(=O)c2c1)CN(CC(=O)NCc1ccc2c(c1)OCO2)CC3,70.4*,23.9
Cc1ccc(C(=O)N2CCc3cc(-c4nc(NC(=O)CN5CCCCCC5)sc4C)ccc32)cc1,12.9,3.5
Cc1ccc(C(=O)N2CCN(C(=O)c3cc4ccccc4[nH]3)CC2)cc1,37.3*,26.2
Cc1cc(C2CC(=O)Nc3c2c(C)nn3-c2nc3ccccc3[nH]2)c(C)s1 (stereo not drawn),50.6*,-10.4
COc1cccc(CN2CC=CCC(C3CCN(C(=O)c4scnc4C)CC3)C2=O)c1 (stereo not drawn),4.5,-1.7
COC(=O)c1cc2c(ccn2C)n1Cc1ccccc1OC,19.3,-207.2
CCc1nc(-c2ccc(C(=O)Nc3cccnc3)cc2)no1,-4.2,-7.0
COc1cc2nc(SCc3c(Cl)cccc3Cl)n(Cc3ccco3)c(=N)c2cc1OC,-65.5,-279.6
CC(C)c1cc(C(=O)N2C[C@@H]3OCC(=O)N(CCc4ccccc4)[C@H]3C2)n(C)n1,-2.8,2.3
O=C(NCc1ccc2c(c1)OCO2)[C@@H]1Cc2c([nH]c3ccccc23)C2c3ccccc3C(=O)N21 (stereo partly drawn),1.2,-73.0
CCN1CCN(c2ncc(-c3cc(=O)[nH]c(Nc4nc(C)c5cc(C)ccc5n4)n3)c(C)n2)CC1,11.5,16.7
